Source: PubChem BioAssay (EPA / NIEHS)
Several values for one entry are separate records, joined by “and”; a condition that tells them apart may be missing. Equal values may be shown once. Records with an inconclusive call do not appear. Some structures have more than one record in an assay (separate samples or runs), and their calls can disagree. Activity calls are given as the source filed them. The calls were made as follows, unless noted: active = hit-call score of the fitted dose curve at least 0.9, where 1 is the maximum; inactive = score below 0.9.

What was measured:
[1] = ATG_NFI_CIS: Attagene CIS-FACTORIAL HepG2 Assay for human Nuclear Factor I (NFI) (AID 2282989); conditions: HepG2 cis-regulatory reporter, NFI response element transcription; actives raise or lower the signal
Procedure, shortened: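 Transfected HepG2 liver cells, exposed 24 h, supplied total RNA for oligo(dT) reverse transcription and reporter-specific PCR. Labelled, HpaI-cut fragments were sized by capillary electrophoresis; DMSO set the baseline for bidirectional fitting.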

[2] = target: Myc proto-oncogene protein (Homo sapiens) (UniProt P01106); test: ATG_Myc_CIS: Attagene CIS-FACTORIAL HepG2 Assay for human Myelocytomatosis (Myc) Proto-Oncogene Transcription Factor (AID 2282990); conditions: HepG2, Attagene cis-reporter transcription factor activity; actives raise or lower the signal
Chain of Myc proto-oncogene protein (Homo sapiens) (P01106 whole entry, looked up, the tested form may be a part): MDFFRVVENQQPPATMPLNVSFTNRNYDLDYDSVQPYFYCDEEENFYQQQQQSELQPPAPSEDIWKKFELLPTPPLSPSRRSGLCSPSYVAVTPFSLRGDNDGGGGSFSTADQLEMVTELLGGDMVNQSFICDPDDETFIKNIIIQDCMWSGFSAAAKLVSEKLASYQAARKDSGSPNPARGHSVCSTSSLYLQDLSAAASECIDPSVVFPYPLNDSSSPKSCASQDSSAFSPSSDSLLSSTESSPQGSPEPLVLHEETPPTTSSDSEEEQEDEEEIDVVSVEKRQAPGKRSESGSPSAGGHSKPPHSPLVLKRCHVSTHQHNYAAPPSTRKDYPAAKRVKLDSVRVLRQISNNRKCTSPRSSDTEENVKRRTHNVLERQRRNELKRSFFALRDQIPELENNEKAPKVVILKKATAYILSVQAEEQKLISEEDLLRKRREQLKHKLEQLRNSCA
Procedure, shortened: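 Fluorescence intensity of reporter-specific cDNA fragments, separated by capillary electrophoresis, gives the signal. Transfected HepG2 cells carrying cis-promoter reporter constructs are incubated with compound for 24 h; DMSO serves as baseline.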

[3] = ATG_NF_kB_CIS: Attagene CIS-FACTORIAL HepG2 Assay for human Nuclear Factor Kappa B (NF-kB) (AID 2282991); conditions: HepG2 Attagene cis-factorial NF-kB reporter mRNA; actives raise or lower the signal
Procedure, shortened: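 Fluorescence of labelled RT-PCR products separated by capillary electrophoresis gives reporter mRNA levels from transfected HepG2 cells exposed 24 h; values are fitted in both directions relative to DMSO.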

[4] = ATG_NRF2_ARE_CIS: Attagene CIS-FACTORIAL HepG2 Assay for human Nuclear Factor Erythroid 2 Related Factor 2 (NFR2) response to Antioxidant Response Elements (ARE) (AID 2282992); conditions: HepG2 Attagene ARE/NRF2 reporter, transcription factor activity; actives raise or lower the signal
Procedure, shortened: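 HepG2 cells transiently transfected with multiplexed cis-element reporter constructs, 24 h after chemical dosing; reporter mRNA quantified by RT-PCR, fluorescent primer extension, HpaI digestion and capillary electrophoresis. Bidirectional fit relative to DMSO.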

[5] = ATG_Oct_MLP_CIS: Attagene CIS-FACTORIAL HepG2 Assay for human Octamer-Binding Transcription Factor (Oct) (AID 2282993); conditions: HepG2 Attagene cis-factorial Oct reporter, mRNA; actives raise or lower the signal
Procedure, shortened: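 Using HepG2 cells bearing transfected cis-reporter constructs, mRNA induction was read after 24 h by fluorescent RT-PCR and capillary electrophoresis, with DMSO defining baseline for gain- or loss-of-signal fits.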

[6] = target: Cellular tumor antigen p53 (Homo sapiens) (UniProt P04637); test: ATG_p53_CIS: Attagene CIS-FACTORIAL HepG2 Assay for human p53 Transcription Factor (AID 2282994); conditions: HepG2 p53 cis-element reporter, Attagene mRNA; actives raise or lower the signal
Chain of Cellular tumor antigen p53 (Homo sapiens) (P04637 whole entry, looked up): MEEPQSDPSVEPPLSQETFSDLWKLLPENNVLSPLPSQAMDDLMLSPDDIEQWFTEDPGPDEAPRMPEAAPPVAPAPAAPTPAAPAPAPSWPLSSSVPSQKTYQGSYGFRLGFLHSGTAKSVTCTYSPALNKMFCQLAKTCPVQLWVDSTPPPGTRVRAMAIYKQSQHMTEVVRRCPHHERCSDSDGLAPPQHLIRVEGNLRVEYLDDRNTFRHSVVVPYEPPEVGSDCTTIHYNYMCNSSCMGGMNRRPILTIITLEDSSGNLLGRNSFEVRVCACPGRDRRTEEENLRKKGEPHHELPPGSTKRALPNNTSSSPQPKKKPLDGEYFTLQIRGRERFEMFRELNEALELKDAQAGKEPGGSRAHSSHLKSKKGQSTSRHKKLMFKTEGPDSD
Procedure, shortened: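 HepG2 cells transiently transfected with cis-regulated multiple reporter transcription units, dosed 24 h. Reporter mRNA measured by RT-PCR, 6-FAM primer extension, HpaI digestion and capillary electrophoresis; bidirectional fit relative to DMSO.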

[7] = BSK_3C_TissueFactor: BioMAP Diversity Plus: 3C Assay for Tissue Factor Biomarker Activity (AID 2282997); conditions: BioMAP 3C HUVEC, tissue factor biomarker readout; actives raise or lower the signal
Procedure, shortened: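 Human vascular primary cells (umbilical vein endothelium) received test chemical; Tissue Factor was determined by ELISA at 24 h, and both gain and loss of signal versus DMSO were fitted.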

[8] = BSK_3C_uPAR: BioMAP Diversity Plus: 3C Assay for Urokinase-type plasminogen activator receptor (uPAR) Biomarker Activity (AID 2282998); conditions: BioMAP 3C HUVEC, uPAR biomarker ELISA; actives raise or lower the signal
Procedure, shortened: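 In this endothelial cell-based assay, human umbilical vein primary cells were treated with chemicals and harvested at 24 h. uPAR was quantified using ELISA, with gains or losses fitted relative to DMSO controls.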

[9] = BSK_3C_VCAM1: BioMAP Diversity Plus: 3C Assay for Vascular cell adhesion molecule 1 (VCAM1) Biomarker Activity (AID 2282999); conditions: BioMAP 3C HUVEC, VCAM1 ELISA, cytokine-stimulated; actives raise or lower the signal
Procedure, shortened: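 Human umbilical vein endothelial cells (3C system), biomarker read by ELISA 24 h after dosing; bidirectional fit against DMSO baseline. Cytotoxicity tracked by SRB total-protein staining in parallel cultures at biomarker time.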

[10] = BSK_4H_Eotaxin3: BioMAP Diversity Plus: 4H Assay for Eotaxin 3 Biomarker Activity (AID 2283000); conditions: primary human endothelial cells (HUVEC); actives raise or lower the signal
Procedure, shortened: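 Readout is Eotaxin-3 (CCL26) level by ELISA in primary human umbilical vein endothelial cells harvested 24 h after chemical exposure; activity fitted in both directions against DMSO control.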

[11] = target: human Peroxisome Proliferator-activated Receptor alpha (PPARa), PPARA (gene 5465) (UniProt Q07869); test: ATG_PPARa_TRANS: Attagene TRANS-FACTORIAL HepG2 Assay for human Peroxisome Proliferator-activated Receptor alpha (PPARa) (AID 2283001; active = hit-call score of the fitted dose curve at least 0.9, where 1 is the maximum;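 as to AC50: potency for gain of reporter signal over DMSO so agonist or activator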)
Chain of human Peroxisome Proliferator-activated Receptor alpha (PPARa), PPARA (gene 5465) (Q07869 whole entry, looked up, the tested form may be a part): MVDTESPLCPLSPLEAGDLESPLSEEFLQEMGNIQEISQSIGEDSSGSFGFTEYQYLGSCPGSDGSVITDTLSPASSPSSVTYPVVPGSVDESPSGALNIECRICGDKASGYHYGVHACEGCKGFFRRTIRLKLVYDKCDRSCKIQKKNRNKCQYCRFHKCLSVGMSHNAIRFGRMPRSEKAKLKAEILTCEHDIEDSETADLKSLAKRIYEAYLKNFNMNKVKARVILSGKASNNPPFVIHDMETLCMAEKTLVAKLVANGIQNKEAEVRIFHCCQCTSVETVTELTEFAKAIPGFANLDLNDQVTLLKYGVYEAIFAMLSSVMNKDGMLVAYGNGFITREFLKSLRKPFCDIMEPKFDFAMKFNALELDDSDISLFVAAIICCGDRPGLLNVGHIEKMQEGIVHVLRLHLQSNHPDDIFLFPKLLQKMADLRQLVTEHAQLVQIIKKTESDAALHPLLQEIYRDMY
Procedure, shortened: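 Measures transcriptional activity of an exogenous chimeric PPARa-Gal4 protein in transiently transfected HepG2 cells after 24 h dosing. Reporter mRNA quantified via RT-PCR and capillary electrophoresis; DMSO served as negative control.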

[12] = target: human Peroxisome Proliferator-activated Receptor delta (PPARd), PPARD (gene 5467) (UniProt Q03181); test: ATG_PPARd_TRANS: Attagene TRANS-FACTORIAL HepG2 Assay for human Peroxisome Proliferator-activated Receptor delta (PPARd) (AID 2283002; active = hit-call score of the fitted dose curve at least 0.9, where 1 is the maximum)
Chain of human Peroxisome Proliferator-activated Receptor delta (PPARd), PPARD (gene 5467) (Q03181 whole entry, looked up, the tested form may be a part): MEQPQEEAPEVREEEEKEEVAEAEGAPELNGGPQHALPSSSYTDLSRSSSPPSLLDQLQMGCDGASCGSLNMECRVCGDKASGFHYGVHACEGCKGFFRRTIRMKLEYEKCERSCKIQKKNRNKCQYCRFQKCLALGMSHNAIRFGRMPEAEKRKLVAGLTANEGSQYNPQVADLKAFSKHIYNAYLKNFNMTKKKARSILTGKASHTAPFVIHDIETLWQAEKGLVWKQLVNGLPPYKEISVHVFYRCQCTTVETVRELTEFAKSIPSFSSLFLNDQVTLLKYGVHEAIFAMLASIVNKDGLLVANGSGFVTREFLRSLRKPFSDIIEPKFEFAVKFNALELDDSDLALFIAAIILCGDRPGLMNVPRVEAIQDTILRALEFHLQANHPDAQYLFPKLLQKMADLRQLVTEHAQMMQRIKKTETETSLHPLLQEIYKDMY
Procedure, shortened: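 Fluorescence from capillary electrophoresis of labelled RT-PCR reporter fragments gives the signal; DMSO sets baseline. Cells: HepG2 transiently carrying GAL4-UAS reporter units plus chimeric nuclear receptor-Gal4 proteins, exposed to chemicals for 24 h.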

[13] = read-out: Intercellular Adhesion Molecule 1 (ICAM1), ICAM1 (gene 3383); test: BSK_3C_ICAM1: BioMAP Diversity Plus: 3C Assay for Intercellular Adhesion Molecule 1 (ICAM1) Biomarker Activity (AID 2283003); conditions: primary human endothelial cells (HUVEC); actives raise or lower the signal
Procedure, shortened: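 Human vascular endothelial primary cells, 3C conditions, 24 h treatment. ICAM-1 by ELISA.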

[14] = BSK_3C_Proliferation: Cell Proliferation Assessment in the BioMAP Diversity Plus: 3C Assay (AID 2283006); conditions: primary human endothelial cells (HUVEC);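 as to AC50: potency may reflect either rise or fall in cell number versus DMSO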
Procedure, shortened: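 Proliferation of human vascular endothelial primary cells after 48 h dosing, quantified as SRB-stained protein at 560 nm relative to DMSO.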

[15] = target: Peroxisome proliferator-activated receptor gamma (Homo sapiens) (UniProt P37231); test: ATG_PPARg_TRANS: Attagene TRANS-FACTORIAL HepG2 Assay for human Peroxisome Proliferator-activated Receptor-gamma (PPARg) (AID 2283007; active = hit-call score of the fitted dose curve at least 0.9, where 1 is the maximum)
Chain of Peroxisome proliferator-activated receptor gamma (Homo sapiens) (P37231 whole entry, looked up): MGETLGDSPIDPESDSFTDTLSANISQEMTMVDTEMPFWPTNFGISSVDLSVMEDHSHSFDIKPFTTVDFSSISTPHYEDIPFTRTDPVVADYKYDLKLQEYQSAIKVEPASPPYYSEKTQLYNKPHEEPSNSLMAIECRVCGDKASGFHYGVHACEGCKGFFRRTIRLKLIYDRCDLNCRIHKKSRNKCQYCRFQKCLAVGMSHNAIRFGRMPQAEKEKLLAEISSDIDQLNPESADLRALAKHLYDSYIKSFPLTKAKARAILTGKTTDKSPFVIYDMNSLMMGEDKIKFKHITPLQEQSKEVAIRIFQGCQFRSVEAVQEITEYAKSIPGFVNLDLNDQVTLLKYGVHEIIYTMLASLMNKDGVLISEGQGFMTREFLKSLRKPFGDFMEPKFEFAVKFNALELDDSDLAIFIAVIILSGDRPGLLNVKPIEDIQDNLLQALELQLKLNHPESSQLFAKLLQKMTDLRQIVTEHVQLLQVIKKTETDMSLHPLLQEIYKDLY
Procedure, shortened: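 Twenty-four hours after chemical dosing of transiently transfected HepG2 cells, isolated RNA was converted to cDNA, reporter sequences amplified and 6-FAM-labelled, then HpaI-digested and analysed by capillary electrophoresis. Signal increase against DMSO was fitted.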

[16] = target: Nuclear receptor subfamily 1 group I member 2 (Homo sapiens) (UniProt O75469); test: ATG_PXR_TRANS: Attagene TRANS-FACTORIAL HepG2 Assay for human Pregnane X Receptor (PXR) (AID 2283008; active = hit-call score of the fitted dose curve at least 0.9, where 1 is the maximum)
Chain of Nuclear receptor subfamily 1 group I member 2 (Homo sapiens) (O75469 whole entry, looked up, the tested form may be a part): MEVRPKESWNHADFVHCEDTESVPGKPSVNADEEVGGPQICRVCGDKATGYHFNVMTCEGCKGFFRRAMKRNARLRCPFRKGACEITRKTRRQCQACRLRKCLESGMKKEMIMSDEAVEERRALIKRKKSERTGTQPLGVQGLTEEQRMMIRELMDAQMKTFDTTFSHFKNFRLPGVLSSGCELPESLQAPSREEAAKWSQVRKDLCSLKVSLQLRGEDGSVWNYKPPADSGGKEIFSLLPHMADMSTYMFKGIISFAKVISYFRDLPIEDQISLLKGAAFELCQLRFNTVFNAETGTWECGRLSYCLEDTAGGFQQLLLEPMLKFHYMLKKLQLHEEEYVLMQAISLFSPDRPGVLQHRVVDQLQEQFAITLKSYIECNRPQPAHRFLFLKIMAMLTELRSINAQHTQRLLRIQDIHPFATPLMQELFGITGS
Procedure, shortened: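 HepG2 cells transiently transfected with GAL4-UAS reporter units and PXR-Gal4 chimera, exposed 24 h. Reporter mRNA quantified by RT-PCR, fluorescent labelling, HpaI digestion and capillary electrophoresis; gain of signal vs DMSO.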

[17] = target: human Retinoic Acid Receptor gamma (RARg), RARG (gene 5916) (UniProt P13631); test: ATG_RARg_TRANS: Attagene TRANS-FACTORIAL HepG2 Assay for human Retinoic Acid Receptor gamma (RARg) (AID 2283009; active = hit-call score of the fitted dose curve at least 0.9, where 1 is the maximum)
Chain of human Retinoic Acid Receptor gamma (RARg), RARG (gene 5916) (P13631 whole entry, looked up, the tested form may be a part): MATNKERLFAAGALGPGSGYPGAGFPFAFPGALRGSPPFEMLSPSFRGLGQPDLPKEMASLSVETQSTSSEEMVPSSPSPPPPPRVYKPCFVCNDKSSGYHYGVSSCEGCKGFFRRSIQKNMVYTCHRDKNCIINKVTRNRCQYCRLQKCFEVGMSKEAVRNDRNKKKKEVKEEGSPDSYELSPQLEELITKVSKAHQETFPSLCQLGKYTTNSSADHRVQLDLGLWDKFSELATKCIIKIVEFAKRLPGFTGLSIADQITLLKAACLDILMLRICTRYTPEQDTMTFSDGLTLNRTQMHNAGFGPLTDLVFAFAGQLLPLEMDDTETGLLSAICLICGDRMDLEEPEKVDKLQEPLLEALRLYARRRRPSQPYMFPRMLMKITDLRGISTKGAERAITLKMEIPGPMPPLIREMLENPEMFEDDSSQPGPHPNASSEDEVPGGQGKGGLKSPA
Procedure, shortened: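 HepG2, RARg-GAL4 TRANS system, 24 h exposure; reporter mRNA by RT-PCR + CE fluorescence; increase over DMSO.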

[18] = target: human Retinoic Acid Receptor beta (RARb), RARB (gene 5915) (UniProt P10826); test: ATG_RARb_TRANS: Attagene TRANS-FACTORIAL HepG2 Assay for human Retinoic Acid Receptor beta (AID 2283004; active = hit-call score of the fitted dose curve at least 0.9, where 1 is the maximum)
Chain of human Retinoic Acid Receptor beta (RARb), RARB (gene 5915) (P10826 whole entry, looked up, the tested form may be a part): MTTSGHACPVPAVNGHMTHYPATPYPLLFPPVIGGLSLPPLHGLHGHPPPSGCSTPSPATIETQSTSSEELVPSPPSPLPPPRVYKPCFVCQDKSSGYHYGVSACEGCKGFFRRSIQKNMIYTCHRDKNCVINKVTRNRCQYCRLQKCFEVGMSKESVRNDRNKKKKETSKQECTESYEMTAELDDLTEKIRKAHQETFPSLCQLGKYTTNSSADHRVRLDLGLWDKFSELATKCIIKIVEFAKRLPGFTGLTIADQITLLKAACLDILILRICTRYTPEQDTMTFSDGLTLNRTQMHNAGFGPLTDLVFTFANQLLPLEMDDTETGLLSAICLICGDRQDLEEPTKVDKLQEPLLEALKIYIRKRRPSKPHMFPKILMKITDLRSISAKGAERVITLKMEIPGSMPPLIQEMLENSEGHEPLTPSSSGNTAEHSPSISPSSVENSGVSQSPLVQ
Procedure, shortened: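 Readout is reporter mRNA induction: RNA reverse-transcribed, PCR-amplified, FAM-labelled, HpaI-cut and resolved by capillary electrophoresis. Transiently transfected HepG2 cells carrying exogenous NR–Gal4 chimeras were dosed for 24 h; activity fitted upward relative to DMSO.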

[19] = target: Retinoic acid receptor alpha (Homo sapiens) (UniProt P10276); test: ATG_RARa_TRANS: Attagene TRANS-FACTORIAL HepG2 Assay for human Retinoic Acid Receptor alpha (RARa) (AID 2283005; active = hit-call score of the fitted dose curve at least 0.9, where 1 is the maximum)
Chain of Retinoic acid receptor alpha (Homo sapiens) (P10276 whole entry, looked up, the tested form may be a part): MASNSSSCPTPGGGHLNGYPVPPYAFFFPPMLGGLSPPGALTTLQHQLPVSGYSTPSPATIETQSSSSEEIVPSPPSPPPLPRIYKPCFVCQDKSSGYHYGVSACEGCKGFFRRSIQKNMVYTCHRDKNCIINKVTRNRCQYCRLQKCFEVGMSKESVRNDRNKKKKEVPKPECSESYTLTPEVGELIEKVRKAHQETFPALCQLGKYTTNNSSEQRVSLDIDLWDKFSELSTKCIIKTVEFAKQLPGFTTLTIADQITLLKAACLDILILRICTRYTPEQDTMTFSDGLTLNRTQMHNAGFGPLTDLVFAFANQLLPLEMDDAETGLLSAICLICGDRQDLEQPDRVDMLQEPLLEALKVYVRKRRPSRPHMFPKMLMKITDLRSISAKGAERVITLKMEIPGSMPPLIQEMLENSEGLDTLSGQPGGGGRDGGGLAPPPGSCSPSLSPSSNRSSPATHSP
Procedure, shortened: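 HepG2 transiently transfected with multiplex GAL4-UAS reporter units including a human RARa–GAL4 chimera; 24 h compound exposure. Reporter mRNA quantified by RT-PCR, 6-FAM labeling and capillary electrophoresis; gain of signal versus DMSO.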

[20] = target: human RAR-related Orphan Receptor beta (RORb), RORB (gene 6096) (UniProt Q92753); test: ATG_RORb_TRANS: Attagene TRANS-FACTORIAL HepG2 Assay for human RAR-related Orphan Receptor beta (RORb) (AID 2283010; active = hit-call score of the fitted dose curve at least 0.9, where 1 is the maximum)
Chain of human RAR-related Orphan Receptor beta (RORb), RORB (gene 6096) (Q92753 whole entry, looked up, the tested form may be a part): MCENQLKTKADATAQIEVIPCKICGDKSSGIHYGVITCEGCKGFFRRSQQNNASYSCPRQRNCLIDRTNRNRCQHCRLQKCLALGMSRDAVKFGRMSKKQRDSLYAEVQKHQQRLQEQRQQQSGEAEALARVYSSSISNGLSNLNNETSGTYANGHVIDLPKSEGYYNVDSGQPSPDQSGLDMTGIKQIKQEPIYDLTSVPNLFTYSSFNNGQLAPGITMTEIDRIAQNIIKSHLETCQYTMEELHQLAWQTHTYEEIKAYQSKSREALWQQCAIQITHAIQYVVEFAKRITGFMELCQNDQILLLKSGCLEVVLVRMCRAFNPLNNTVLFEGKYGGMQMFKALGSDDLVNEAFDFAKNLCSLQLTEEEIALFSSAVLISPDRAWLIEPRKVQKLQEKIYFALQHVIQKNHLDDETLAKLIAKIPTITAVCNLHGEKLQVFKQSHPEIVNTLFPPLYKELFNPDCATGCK
Procedure, shortened: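 In this TRANS-format test, human HepG2 cells express chimeric NR-Gal4 fusion proteins driving GAL4-UAS reporters. After 24 h dosing, reporter transcripts are measured by fluorescent RT-PCR/capillary electrophoresis, with DMSO as negative control.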

Measured: AC50

CC(C)(O)c1cnn2c(-c3ccc(F)c(-c4c(F)cccc4C#N)c3)cnc2n1
active: [4] 19.8 µM | [6] 8.54 µM | [7] 28.2 µM | [8] 31.3 µM | [9] 35.3 µM | [10] 33.6 µM | [14] 33.8 µM | [16] 0.0774 µM
inactive: [1] | [2] | [3] | [5] | [11] | [12] | [13] | [15]

O=C(Oc1ccc(Br)cc1)N1CCN2CCC1CC2
active: [3] 60.9 µM | [6] 64.9 µM
not listed: [18] | [19] | [20]
inactive: all other assays above

CCCCCCCCn1sccc1=O
inactive: [4] | [11]
active: [1] 17.2 µM | [2] 17.5 µM | [3] 21.1 µM | [5] 15.9 µM | [6] 19.9 µM | [7] 11.7 µM | [8] 15.3 µM | [9] 9.3 µM | [10] 9.13 µM | [13] 11.7 µM | [14] 0.796 µM | [15] 9.45 µM | [16] 10.7 µM

CCNS(=O)(=O)C(F)(F)C(F)(F)C(F)(F)C(F)(F)C(F)(F)C(F)(F)C(F)(F)C(F)(F)F
inactive: [1] | [2] | [5] | [7] | [8] | [9] | [10] | [11] | [12] | [13] | [18] | [19] | [16] | [17] | [20]
active: [1] 117 µM and 61.4 µM | [2] 96.5 µM | [4] 25.7 µM and 41.5 µM and 13.3 µM | [5] 96.5 µM | [8] 19.6 µM | [9] 14.8 µM | [10] 22.4 µM and 17 µM | [11] 63.9 µM and 56.2 µM | [14] 19.3 µM and 46 µM and 43.2 µM | [15] 96.5 µM and 120 µM and 51.2 µM | [16] 12.7 µM and 9.73 µM

CCCCCOC(=O)c1ccccc1C(=O)OCCCCC
active: [4] 56.4 µM | [5] 161 µM | [9] 20 µM | [10] 20 µM | [14] 19.1 µM | [15] 49.7 µM | [16] 27.9 µM
not listed: [12] | [17] | [18] | [19] | [20]
inactive: all other assays above

CN(C)C(=O)Nc1ccc(Cl)cc1
not listed: [16] | [17] | [18] | [19] | [20]
inactive: all other assays above

O=Cc1ccco1
not listed: [15] | [16] | [18] | [20]
inactive: all other assays above
